This is part of a sample that, as a whole, favours compounds with a hit. Of some 83,000 tested, about 20% had one in any assay.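 Growth was measured after 48 h exposure to one concentration of compound in 96-well plates. Values under 10 count as active.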 A number with no mark means an inactive call. Calls of active or inactive are those of the source.

What all share (assay): NCI-60 one-dose screen, 48 h (100 = growth as untreated, 0 = no growth, -100 = all killed)
For assay [1], the system named is HCT-15 colon. To be noted: 10 µM unless noted.
Assay [2] concerns HT29 colon. To be noted: 10 µM unless noted.
The subject of assay [3] is SNB-75 CNS. To be noted: 10 µM unless noted.
Assay [4] has as its system SNB-19 CNS. To be noted: 10 µM unless noted.
Assay [5] has as its system U251 CNS. To be noted: 10 µM unless noted.
The subject of assay [6] is SK-MEL-5 melanoma. To be noted: 10 µM unless noted.
For assay [7], the system named is UACC-62 melanoma. To be noted: 10 µM unless noted.
Assay [8] has as its system LOX IMVI melanoma. To be noted: 10 µM.
Assay [9] has as its system SK-MEL-28 melanoma. To be noted: 10 µM unless noted.
The test system of assay [10] is SK-MEL-2 melanoma. To be noted: 10 µM unless noted.
In assay [11] the test system is SN12C renal. To be noted: 10 µM unless noted.
In assay [12] the test system is UO-31 renal. To be noted: 10 µM unless noted.
Assay [13] has as its system TK-10 renal. To be noted: 10 µM unless noted.
Assay [14] relates to ACHN renal. To be noted: 10 µM unless noted.
The subject of assay [15] is CAKI-1 renal. To be noted: 10 µM unless noted.
Assay [16] concerns A498 renal. To be noted: 10 µM unless noted.
Assay [17] deals with CCRF-CEM leukemia. To be noted: 10 µM unless noted.
Assay [18] relates to MOLT-4 leukemia. To be noted: 10 µM unless noted.
Assay [19] concerns PC-3 prostate. To be noted: 10 µM unless noted.
The subject of assay [20] is EKVX NSCLC. To be noted: 10 µM unless noted.

Take `CCOC(=O)CSCCC#N`: the growth in [1] was 100%; in assay [2], 97.9%; in assay [3], 97%; in assay [4] it was 104%; in [5] it was 105%; in [6], 111%. Besides, the growth in [7] is 99.3%; in assay [8], 96.3%; in assay [9], 96.6%; in [10] it was 105%; in assay [11], 97.9%; in assay [12] it was 98.8%. Also, the growth was 101% in assay [13]; 95.2% in assay [14]; 96% in [15]; 83.1% in assay [16]; 102% in assay [17]; 91.5% in [18].

For `C[n+]1cc2cc3c(cc2c2ccccc21)OCO3`, the growth is 97.2% in [1]; 63% in [2]; 22.5% in [3]; 16.1% in [4]; 51.6% in assay [19]; 43.1% in [6]. The growth was 72.7% in assay [7]; 63.2% in assay [8]; 45.6% in [9]; 9.45% (active) in assay [11]; 72% in [12]; 92.8% in [13]. The growth was 106% in assay [14]; 102% in assay [15]; 72.8% in assay [16]; 57.5% in assay [17]; 12.4% in [18].

Take `C=CC1=NC(C)(C)CC(C)O1` (stereo unspecified): the growth in assay [1] was 98.9%; in assay [2], 106%; in assay [3], 72%; in assay [4], 99.5%; in assay [19], 102%; in [6], 105%. Moreover, the growth in assay [7] was 100%; in [8], 98.4%; in assay [9] it was 96.6%; in [10] it was 112%; in assay [12] it was 111%; in [13] it was 106%. Moreover, the growth was 101% in assay [14]; 114% in assay [15]; 98.3% in assay [16]; 95.7% in [17]; 98.5% in assay [18].

On to `O=C(O)c1c[nH]c2ccccc2c1=O`, for which the growth was 110% in assay [1]; 97.6% in assay [2]; 89.9% in [3]; 101% in assay [4]; 93.9% in [5]; 101% in assay [6]. Further, the growth in [7] was 101%; in [8], 97.2%; in [10], 95.1%; in [20], 103%; in assay [11], 103%; in assay [12], 90.6%. The growth in assay [13] was 97.7%; in assay [14], 102%; in [15], 100%; in [16], 127%; in assay [18] it was 90%.

Turning to `CC(C)(C)CC1(C)NC(=O)NC1=O` (stereo unspecified), the growth in assay [1] is 110%; in [2], 107%; in assay [3], 83.8%; in assay [4] it was 110%; in assay [5] it was 111%; in [6] it was 108%. Further, the growth is 102% in assay [8]; 116% in [9]; 166% in [10]; 108% in assay [20]; 110% in assay [11]; 100% in [12]. Besides, the growth in assay [13] was 125%; in [14] it was 109%; in [15], 102%; in assay [16], 120%; in [17], -59.7% (active); in assay [18], 93.2%.

For the compound `CC12CCC3c4ccc(O)cc4CCC3C1CCC2=O` (stereo unspecified), the growth in [1] was 101%; in assay [2], 96.4%; in assay [3], 93.4%; in [4] it was 98.2%; in assay [5], 101%; in [6] it was 101%. Besides, the growth in assay [7] is 94.6%; in assay [8], 103%; in [10], 98.7%; in assay [20], 83.8%; in [11] it was 96.2%; in assay [12], 81.7%. In addition, the growth was 91.1% in [13]; 103% in assay [14]; 102% in assay [15]; 93.7% in [17]; 81.1% in [18].

`BrCc1cccc(C[P+](c2ccccc2)(c2ccccc2)c2ccccc2)c1`: the growth is 92.5% in assay [1]; 50.7% in [2]; 47.6% in assay [3]; 52.3% in assay [4]; 19.4% in [5]; 22.6% in assay [6]. Moreover, the growth is 54.7% in assay [7]; 40.2% in assay [8]; 67.6% in assay [9]; 70.4% in [10]; 44.6% in assay [20]; 57.7% in assay [11]. Moreover, the growth in [12] was 70.7%; in assay [13] it was 90.8%; in assay [14], 82.7%; in assay [17], 36.1%; in assay [18] it was 84.9%.

`C=CCC(OC(C)=O)c1ccc(OC)c(OC)c1` (stereo unspecified): the growth in [1] is 104%; in assay [2], 107%; in assay [3], 98.8%; in [4], 109%; in [5] it was 101%; in [6] it was 119%. The growth in [7] is 107%; in assay [8], 107%; in [9], 132%; in [20] it was 107%; in [11], 102%; in assay [12] it was 90.4%. Further, the growth was 102% in assay [13]; 99% in assay [14]; 92.3% in assay [15]; 110% in [16]; 100% in [17]; -29% (active) in [18].

Take `Clc1ccc(C(SCc2ccccc2)SCc2ccccc2)cc1`: the growth in [1] was 97.8%; in assay [2], 90.9%; in assay [3] it was 91.3%; in [4], 105%; in [5], 88.7%; in assay [6], 98.8%. Further, the growth in assay [7] was 82.1%; in assay [8] it was 94.3%; in assay [9] it was 96.3%; in [10] it was 103%; in [20], 89.9%; in assay [11] it was 104%. For the same compound, the growth in assay [12] was 90%; in [13] it was 104%; in assay [15] it was 85%; in assay [17], 83.4%; in assay [18] it was 84.9%.

For the origin of these results see PubChem BioAssay (NCI).
